The full ranking holds about 81,000 sequences; the median of “one-hybrid fitness for binding NBS DNA” is about -0.1, and the highest 2% start at about 0.36. This is one part of a sample in which the highest values are shown more often than they occur.
B1: Caulobacter ParB omega fusion; a variant is named by its letters at X, in order, B8GW30 (parent)
chain: MESVVVGEPGMSEGRRGLGRGLSALLGEVDAAPAQAPGEQLGGSREAPIEILQRNPDQPRRTFREEDLEDLSNSIREKGVLQPILVRPSPDTAGEYQIVAGERAWRAAQRAGLKTVPIMVRELDDLAVLEIGIIENVQRADLNVLEEALSYKVLMEKFERTQENIAQTIGKSXSHVANXMRLLXLPDEVQSYLVSGELTAXHARAIAAAADPVALAKQIIEGGLSVRETEALARKAPNLSAGKSKGGRPPRVKDTDTQALESDLSSVLGLDVSIDHRGSTGTLTITYATLEQLDDLCNRLTRGI

Variants of: B1
Assay: one-hybrid fitness for binding NBS DNA (the Noc-binding site; scaled: cognate 1, non-cognate 0); higher = stronger binding
Conditions: with NBS DNA site
Outline: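 The reporter was HIS3, with the binding site 19 bp from the promoter, in E. coli USO used for bacterial one-hybrid selection of Caulobacter ParB libraries with four specificity codons randomised. Growth was on M9 lacking histidine, with 0.1 mM IPTG and 5 mM 3-AT, for 48 hours at 37°C. Illumina sequencing covered plasmids before and after selection; three replicate libraries were pooled and variants with under 10 reads dropped. A fitness score is the log change in variant-to-wild-type read ratio, rescaled to the cognate and non-cognate references.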

Variant	one-hybrid fitness for binding NBS DNA
KFSS	≤ 0.2
KFVF	≤ 0.2
LRQC	≤ 0.2
DWDT	≤ 0.2
RAST	0.405
RASG	≤ 0.2
RAIT	0.22
WCGS	≤ 0.2
WSGA	≤ 0.2
LRTY	≤ 0.2
RCDS	≤ 0.2
RPRS	≤ 0.2
RLRS	0.541
RSIS	0.203
RCRD	≤ 0.2
RCYS	0.521
RCRS	0.661
RSPS	≤ 0.2
RLRH	0.322
RCIS	0.281
RSYS	0.409
RLYS	0.34
PGSA	≤ 0.2
INQF	≤ 0.2
RCMW	≤ 0.2

Variant	one-hybrid fitness for binding NBS DNA
QPWY	≤ 0.2
PDHS	≤ 0.2
CDSD	≤ 0.2
TLGI	≤ 0.2
NQER	≤ 0.2
HRCR	≤ 0.2
DVPR	≤ 0.2
LVEQ	≤ 0.2
RFIS	≤ 0.2
RFRS	0.446
RFYS	≤ 0.2
RSRD	≤ 0.2
RMRN	0.25
RSRS	0.593
RMRS	0.642
RSRN	≤ 0.2
RMYS	0.361
GATS	≤ 0.2
FYHG	≤ 0.2
RQDG	≤ 0.2
PLRC	≤ 0.2
MYHV	≤ 0.2
MNMN	≤ 0.2
NSER	≤ 0.2
IPMG	≤ 0.2

Variant	one-hybrid fitness for binding NBS DNA
MNVG	≤ 0.2
YLLC	≤ 0.2
QMAR	0.602
QMAN	≤ 0.2
QMFS	0.251
QMAP	≤ 0.2
QMFD	≤ 0.2
QMFR	0.431
KGLV	≤ 0.2
WVEH	≤ 0.2
QVVS	≤ 0.2
VVYG	≤ 0.2
QRNC	0.44
QRDP	≤ 0.2
QCNC	≤ 0.2
QRRH	0.779
QRDN	≤ 0.2
QRDH	0.381
QCNN	0.208
QRNN	0.459
QRRL	0.364
QRDD	≤ 0.2
QRDC	0.227
NRRH	≤ 0.2
WYLT	≤ 0.2

Variant	one-hybrid fitness for binding NBS DNA
RDFR	≤ 0.2
EMRY	≤ 0.2
KWVR	≤ 0.2
YLCS	≤ 0.2
TWCL	≤ 0.2
SYCN	≤ 0.2
IVKG	≤ 0.2
CWPS	≤ 0.2
QCNM	0.224
QRNP	0.308
QRNQ	0.439
QREH	0.258
QRWH	0.301
QRNH	0.598
QRDM	≤ 0.2
QRYH	0.486
QRNM	0.461
QRND	0.306
QSNQ	≤ 0.2
QRDQ	0.215
KICK	≤ 0.2
QEKS	≤ 0.2
LWPC	≤ 0.2
QDAY	≤ 0.2
RGRV	≤ 0.2

Variant	one-hybrid fitness for binding NBS DNA
KRKM	0.253
KRKH	0.482
KRKS	0.536
KRKN	0.272
KRYY	≤ 0.2
KRKP	≤ 0.2
KRVS	0.395
KRKD	≤ 0.2
KRVD	≤ 0.2
KRVY	≤ 0.2
KRKY	0.368
KRVH	≤ 0.2
AKVL	≤ 0.2
ALSW	≤ 0.2
HILV	≤ 0.2
LNQE	≤ 0.2
DNHT	≤ 0.2
YLSD	≤ 0.2
HLNK	≤ 0.2
MSFM	≤ 0.2
LRFR	≤ 0.2
TEAT	≤ 0.2
QCRW	0.371
QRDW	≤ 0.2
PRYW	≤ 0.2

Variant	one-hybrid fitness for binding NBS DNA
QSRW	0.254
QRRW	0.384
QTYW	≤ 0.2
QPRW	≤ 0.2
QTRW	0.417
PRVW	≤ 0.2
PRKW	0.446
QRYW	0.203
QTDW	≤ 0.2
NMRT	≤ 0.2
KSRN	≤ 0.2
MPIT	≤ 0.2
SLCY	≤ 0.2
ADNG	≤ 0.2
FLPR	≤ 0.2
QRKW	0.411
QRVW	≤ 0.2
QTVW	≤ 0.2
QSKW	0.279
QTKW	0.439
QCKW	0.324
NCCT	≤ 0.2
PANC	≤ 0.2
PYWD	≤ 0.2
QGMV	≤ 0.2

Variant	one-hybrid fitness for binding NBS DNA
TIMA	≤ 0.2
FGDS	≤ 0.2
LKMV	≤ 0.2
RGKR	0.38
RGYR	≤ 0.2
RMKR	0.738
RAKP	≤ 0.2
RAKR	0.668
RIKR	0.675
RMVR	0.314
RMKY	0.311
RIVR	0.28
RAVR	0.277
RGVR	≤ 0.2
RIKD	≤ 0.2
IRVQ	0.203
VYLC	≤ 0.2
TESV	≤ 0.2
QVNP	≤ 0.2
GTKF	≤ 0.2
LEMR	≤ 0.2
RFPS	≤ 0.2
QVIH	≤ 0.2
GACL	≤ 0.2
RWKM	≤ 0.2

Variant	one-hybrid fitness for binding NBS DNA
RFKR	0.522
NFKR	≤ 0.2
RLVR	0.257
RSVR	0.293
RWYM	≤ 0.2
RLKH	0.35
RLKR	0.686
RFVR	≤ 0.2
RWVM	0.413
RSKN	≤ 0.2
RSKR	0.682
YFYC	≤ 0.2
QASC	≤ 0.2
LDYW	≤ 0.2
GGII	≤ 0.2
RCKR	0.76
RHKH	0.326
RHKR	0.701
RWKP	≤ 0.2
RWVR	0.259
RWKR	0.372
RDKR	≤ 0.2
RPKR	≤ 0.2
RHVR	0.248
FTQR	≤ 0.2

Variant	one-hybrid fitness for binding NBS DNA
PCEF	≤ 0.2
PQIS	≤ 0.2
NIFS	≤ 0.2
NWPM	≤ 0.2
QHVW	≤ 0.2
NGRT	≤ 0.2
SSRN	≤ 0.2
GTQF	≤ 0.2
RREN	≤ 0.2
RCRN	0.23
RCES	0.207
RRRN	0.618
RRYN	0.26
RRIC	0.399
RRES	0.578
RRIN	0.206
RRIH	0.338
RRIS	0.661
RCIC	≤ 0.2
RRPC	0.249
NKTG	≤ 0.2
YEAN	≤ 0.2
WTTS	≤ 0.2
MTMK	≤ 0.2
HRPA	≤ 0.2

Variant	one-hybrid fitness for binding NBS DNA
GPSL	≤ 0.2
CRYG	≤ 0.2
RPYS	≤ 0.2
RRPS	0.568
RRRS	0.74
RRRP	0.283
RRRD	0.202
RRPD	≤ 0.2
RRYS	0.661
RRYD	≤ 0.2
RRPN	≤ 0.2
VRHA	≤ 0.2
LNEM	≤ 0.2
ADCG	≤ 0.2
SSQM	≤ 0.2
DSAV	≤ 0.2
PELK	≤ 0.2
STQD	≤ 0.2
GVGA	≤ 0.2
SIFQ	≤ 0.2
KRTT	0.583
KRTP	≤ 0.2
NRTT	≤ 0.2
KPTR	≤ 0.2
KCTR	≤ 0.2

Variant	one-hybrid fitness for binding NBS DNA
KRTN	≤ 0.2
KRTR	0.563
KRTS	0.448
KCTT	≤ 0.2
EFMG	≤ 0.2
NTNM	≤ 0.2
VSAH	≤ 0.2
AAKR	0.205
NKSI	≤ 0.2
GMFR	≤ 0.2
SFAG	≤ 0.2
ARGR	≤ 0.2
TRNR	0.466
TRHR	0.409
TRRR	0.682
TCNR	≤ 0.2
TCHR	≤ 0.2
TCGR	≤ 0.2
TRYR	0.301
TRHN	≤ 0.2
TCRR	0.333
TRDR	≤ 0.2
TRGR	0.389
RYPE	≤ 0.2
FLFY	≤ 0.2

Variant	one-hybrid fitness for binding NBS DNA
CVRG	≤ 0.2
MMMT	≤ 0.2
PQRS	≤ 0.2
PARP	≤ 0.2
AWAT	≤ 0.2
NMTI	≤ 0.2
LVAP	≤ 0.2
RIYS	0.413
RIWS	0.397
RINS	0.445
RIRP	≤ 0.2
RIIS	≤ 0.2
RIWD	≤ 0.2
RIFS	0.214
RIND	≤ 0.2
RIRD	≤ 0.2
RIWP	≤ 0.2
RIRS	0.56
RIDS	≤ 0.2
DTYS	≤ 0.2
SANL	≤ 0.2
RGWI	≤ 0.2
YSMI	≤ 0.2
YTKY	≤ 0.2
IQNI	≤ 0.2

Variant	one-hybrid fitness for binding NBS DNA
RIHN	≤ 0.2
RIHD	≤ 0.2
RIHS	0.381
NKNM	≤ 0.2
IYPV	0.41
QYRV	0.392
QYKV	0.372
QYDV	≤ 0.2
QYYV	≤ 0.2
IYVV	≤ 0.2
QYVV	≤ 0.2
WYCV	0.366
WYRV	≤ 0.2
QYSV	≤ 0.2
WYVV	≤ 0.2
IYIV	≤ 0.2
